Each structure is given as a SMILES string. Results filed as inconclusive are left out. Calls of active or inactive are those of the source. Unless noted, calls come from the whole dose curve; as a rule, active = well fitted curve in the direction sought with a large enough effect in the repeat runs; inconclusive = weak or mixed curves; inactive = no such curve, though single readings can be large; an effect the other way counts as inactive or inconclusive.

The values that follow come from PubChem BioAssay (Tox21).

Assay [1] can be described thus: qHTS assay to identify small molecule antagonists of the estrogen receptor alpha (ER-alpha) signaling pathway using the BG1 cell line in the presence of 0.1 nM 17-beta-estradiol - cell viability counter screen (AID 1259241). Note: nearly all actives have a fitted effect of over 40% in size. Note: potency is the fitted concentration of half-maximal effect. The essentials: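 The cell line endogenously expresses full-length ER-alpha and carries four EREs driving luciferase. Cells are cultured 5 days hormone-free, treated 22 hr with compounds and 0.1 nM estradiol, then viability is read by fluorescence.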
Background: In qHTS, concentration-response curves come from the screen itself.

Assay [2] can be described thus: qHTS assay to identify small molecule antagonists of the androgen receptor (AR) signaling pathway using the MDA cell line in the presence of 0.5 nM R1881 - cell viability counter screen (AID 1259242). Note: nearly all actives have a fitted effect of over 45% in size. Note: potency is the fitted concentration of half-maximal effect. Put shortly:
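Human breast carcinoma MDA-kb2 cells, cultured without CO2, receive compounds alongside 0.5 nM (final) R1881 agonist. After 16 hr at 37C, viability is taken as live-cell protease signal.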

Assay [3] addresses Androgen receptor (Homo sapiens) (UniProt P10275). The assay can be described thus: qHTS assay to identify small molecule antagonists of the androgen receptor (AR) signaling pathway using the MDA cell line in the presence of 0.5 nM R1881 (AID 1259243). Note: nearly all actives have a fitted effect of over 50% in size. Note: potency is the fitted concentration of half-maximal effect. Put shortly: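 Cells: MDA-kb2 (MMTV-luc). Stimulus: 0.5 nM R1881. Time: 16 hr, 37C, no CO2. Detection: ONE-Glo luminescence after 30 min at RT.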

Assay [4] is described as follows: qHTS assay to identify small molecule HDAC inhibitors (AID 1259364).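 Note: wild-type HCT-116 cells with endogenous class I/II HDAC activity; top concentration of the series differs between compounds; nearly all actives have a fitted effect of over 45% in size.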 The essentials:
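After a 2 hr compound incubation (37C, 5% CO2), HCT-116 cells seeded at 1,500/well the day before received HDAC-Glo reagent; signal read as luminescence after 30 min at room temperature.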

Assay [5] in a line: qHTS assay to identify small molecule agonists of the sonic hedgehog signaling (Shh) pathway - cell viability counter screen (AID 1259366). Note: nearly all actives have a fitted effect of over 50% in size. The essentials:
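Viability measured fluorometrically (CellTiter-Fluor, 1hr, 37C) in 3T3 Gli1-Luc reporter cells after 23hr compound exposure within a 24hr incubation at 37C/5% CO2.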

Assay [6] is described as follows: qHTS assay to identify small molecule antagonists of the sonic hedgehog signaling (Shh) pathway - cell viability counter screen (AID 1259367). Note: nearly all actives have a fitted effect of over 55% in size. Put shortly: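 Tox21 library chemicals were tested on a Gli1-Luc NIH/3T3 clone (2,000 cells/well) stimulated by conditioned medium; viability was quantified as fluorescence from CellTiter-Fluor reagent added at 23 hr.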
Assay [7] in a line: qHTS assay to identify small molecule agonists of the sonic hedgehog signaling (Shh) pathway (AID 1259368; calls by dose curve;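 note: NIH/3T3-derived 3T3Gli1-Luc cells carrying a stable Gli1-driven firefly luciferase reporter; series mostly up to about 92 µM; nearly all actives have a fitted effect of over 15% in size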). Put shortly:
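Stable NIH/3T3 Gli1-Luc reporter clone; 24 hr cpd exposure after a 4 hr settling period; luminescence endpoint.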

Assay [8] is described as follows: qHTS assay to identify small molecule antagonists of the sonic hedgehog signaling (Shh) pathway (AID 1259369; calls by dose curve; note: nearly all actives have a fitted effect of over 45% in size; note: potency is the fitted concentration of half-maximal effect). The essentials:
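Gli1 transcriptional reporter (firefly Luc) in NIH/3T3 background, conditioned-medium activated. 24hr exposure, luminescence endpoint.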

Assay [9] concerns the target Estrogen receptor beta (Homo sapiens) (UniProt Q92731). The assay is described as follows: qHTS assay to identify small molecule agonists of the estrogen receptor beta (ER-beta) signaling pathway (AID 1259377; active = well fitted activation curve with a large enough effect in the signal ratio in the repeat runs, not every such curve was filed as active; the % refers to the signal ratio). The essentials: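 A UAS-controlled beta-lactamase reporter in ER-beta-UAS-bla HEK293T cells reports receptor activation. Compounds act for 16 hr at 37C in 2% charcoal-stripped serum, and a FRET substrate is read by fluorescence after 2 hours.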

Assay [10] has the same target. The assay can be described thus: qHTS assay to identify small molecule antagonists of the estrogen receptor beta (ER-beta) signaling pathway (AID 1259378; active = well fitted inhibition curve with a large enough effect in the signal ratio in the repeat runs, not every such curve was filed as active; the % refers to the signal ratio; note: potency is the fitted concentration of half-maximal effect). Put shortly: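 ER-beta-UAS-bla HEK293T cells in 2% charcoal-stripped FBS medium treated with compound plus 1nM final 17-beta-estradiol for 16 hr at 37C. Beta-lactamase reporter read by FRET substrate fluorescence after 2 hours at room temperature.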

Assay [11] in a line: qHTS assay to identify small molecule agonists of the androgen receptor (AR) signaling pathway in the presence of an antagonist - cell viability counter screen (AID 1259379). Note: nearly all actives have a fitted effect of over 25% in size. Note: potency is the fitted concentration of half-maximal effect. Put shortly:
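Counter screen for cell viability run in parallel with the AR agonist-mode luciferase assay. MDA-kb2 cells were co-treated with nilutamide (3.0uM final) and compounds, then incubated 16 hr at 37C, and CellTiter-Fluor fluorescence was measured.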

The nature of assay [12]: qHTS assay to identify small molecule agonists of the estrogen receptor beta (ER-beta) signaling pathway - cell viability counter screen (AID 1259380). Note: nearly all actives have a fitted effect of over 30% in size. Note: potency is the fitted concentration of half-maximal effect. Put shortly: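 In this qHTS counter screen, HEK293T cells carrying an ER-beta/UAS beta-lactamase reporter, grown in 2% charcoal-stripped FBS, received compound for 16 hr; ATP-based CellTiter-Glo luminescence was then read after 30 min at room temperature.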

Assay [13] addresses Androgen receptor (Homo sapiens) (UniProt P10275). The assay is described as follows: qHTS assay to identify small molecule agonists of the androgen receptor (AR) signaling pathway in the presence of an antagonist (AID 1259381; calls by dose curve; note: nearly all actives have a fitted effect of over 15% in size). The essentials: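 AR antagonist background: nilutamide 3.0uM final. Cell line: MDA-kb2, MMTV-driven luciferase, responsive to both AR and GR. Exposure 16hr, 37C, no CO2; ONE-Glo luminescence.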

Assay [14] in a line: qHTS assay to identify small molecule antagonists of the estrogen receptor beta (ER-beta) signaling pathway - cell viability counter screen (AID 1259382). Note: nearly all actives have a fitted effect of over 55% in size. Note: potency is the fitted concentration of half-maximal effect. Put shortly: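 HEK293T ER-beta-UAS-bla, 2% charcoal-stripped FBS; compounds + 1nM E2 16 hr 37C; CellTiter-Glo luminescence, 30 min RT.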
For assay [15], the target named is Estrogen receptor (Homo sapiens) (UniProt P03372). The assay is described as follows: qHTS assay to identify small molecule antagonists of the estrogen receptor alpha (ER-alpha) signaling pathway using the BG1 cell line in the presence of 0.1 nM 17-beta-estradiol (AID 1259244). Note: nearly all actives have a fitted effect of over 50% in size. Note: potency is the fitted concentration of half-maximal effect. Put shortly: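 Seeding of stripped-serum-adapted VM7Luc4E2 cells, 24 h attachment, compound transfer, then 0.1 nM final 17beta-estradiol; after 22 h incubation, ONE-Glo reagent and luminescence reading.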
Estrogen receptor (Homo sapiens), sequence (P03372 whole entry, looked up): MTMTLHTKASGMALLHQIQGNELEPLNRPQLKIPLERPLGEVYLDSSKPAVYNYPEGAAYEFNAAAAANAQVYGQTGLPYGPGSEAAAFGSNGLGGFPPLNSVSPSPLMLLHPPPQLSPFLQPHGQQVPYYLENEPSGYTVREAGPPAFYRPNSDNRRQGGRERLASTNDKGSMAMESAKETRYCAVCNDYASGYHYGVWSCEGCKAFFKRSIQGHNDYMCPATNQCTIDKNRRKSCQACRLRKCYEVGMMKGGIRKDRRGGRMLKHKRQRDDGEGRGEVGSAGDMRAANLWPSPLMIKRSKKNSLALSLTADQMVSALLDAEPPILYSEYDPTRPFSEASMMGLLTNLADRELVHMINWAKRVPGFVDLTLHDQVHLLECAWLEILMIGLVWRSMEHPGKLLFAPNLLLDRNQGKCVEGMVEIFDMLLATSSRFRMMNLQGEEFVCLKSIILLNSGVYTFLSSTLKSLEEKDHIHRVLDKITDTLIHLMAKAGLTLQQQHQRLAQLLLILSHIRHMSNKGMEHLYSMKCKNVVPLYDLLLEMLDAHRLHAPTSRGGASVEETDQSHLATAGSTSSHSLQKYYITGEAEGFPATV

Assay [16] in a line: qHTS assay to identify small molecule HDAC inhibitors - cell viability counter screen (AID 1259365). Note: series mostly up to about 92 µM; nearly all actives have a fitted effect of over 50% in size. Put shortly: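 Viability readout: CellTiter-Glo luminescence. Wild-type HCT-116 cells, 2hr compound treatment following overnight attachment at 37 C.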
In assay [17] the target is Estrogen receptor (Homo sapiens) (UniProt P03372). The assay is described as follows: qHTS assay to identify small molecule agonists of the estrogen receptor alpha (ER-alpha) signaling pathway in the presence of an antagonist (AID 1259383; calls by dose curve; note: nearly all actives have a fitted effect of over 15% in size; note: potency is the fitted concentration of half-maximal effect; for activation: top concentration of the series differs between compounds). Put shortly:
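ER-alpha agonism measured under antagonist challenge: 10.0nM ICI-182,780 (final) plus compound, 15 concentrations, 22hr, VM7Luc4E2 ERE-luciferase cells. Read by luminescence.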

Assay [18] is described as follows: qHTS assay to identify small molecule agonists or antagonists of the thyroid stimulating hormone receptor (TSHR) signaling pathway - wild type cell line counter screen (AID 1259384; calls by dose curve). Put shortly:
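Wild-type Hek293 cells, 800/well, 18 h at 37C, then compound with Ro20-1724 for 30 min RT. cAMP by HTRF (cAMP-d2/anti-cAMP cryptate), 1 h RT, fluorescence read. 15 concentrations, triplicates.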

Assay [19] deals with Thyrotropin receptor (Homo sapiens) (UniProt P16473). The assay can be described thus: qHTS assay to identify small molecule antagonists of the thyroid stimulating hormone receptor (TSHR) signaling pathway (AID 1259385; calls by dose curve; note: nearly all actives have a fitted effect of over 20% in size). Put shortly: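 TSHR-HEK293 cells (800/well) plated 18 h, then compounds with Ro20-1724 and TSH at 1.5 ng/mL final, 30 min at room temperature. cAMP quantified by HTRF (cAMP-d2/anti-cAMP-cryptate, 1 h); 15 concentrations in triplicate.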
Thyrotropin receptor (Homo sapiens), sequence (P16473 whole entry, looked up): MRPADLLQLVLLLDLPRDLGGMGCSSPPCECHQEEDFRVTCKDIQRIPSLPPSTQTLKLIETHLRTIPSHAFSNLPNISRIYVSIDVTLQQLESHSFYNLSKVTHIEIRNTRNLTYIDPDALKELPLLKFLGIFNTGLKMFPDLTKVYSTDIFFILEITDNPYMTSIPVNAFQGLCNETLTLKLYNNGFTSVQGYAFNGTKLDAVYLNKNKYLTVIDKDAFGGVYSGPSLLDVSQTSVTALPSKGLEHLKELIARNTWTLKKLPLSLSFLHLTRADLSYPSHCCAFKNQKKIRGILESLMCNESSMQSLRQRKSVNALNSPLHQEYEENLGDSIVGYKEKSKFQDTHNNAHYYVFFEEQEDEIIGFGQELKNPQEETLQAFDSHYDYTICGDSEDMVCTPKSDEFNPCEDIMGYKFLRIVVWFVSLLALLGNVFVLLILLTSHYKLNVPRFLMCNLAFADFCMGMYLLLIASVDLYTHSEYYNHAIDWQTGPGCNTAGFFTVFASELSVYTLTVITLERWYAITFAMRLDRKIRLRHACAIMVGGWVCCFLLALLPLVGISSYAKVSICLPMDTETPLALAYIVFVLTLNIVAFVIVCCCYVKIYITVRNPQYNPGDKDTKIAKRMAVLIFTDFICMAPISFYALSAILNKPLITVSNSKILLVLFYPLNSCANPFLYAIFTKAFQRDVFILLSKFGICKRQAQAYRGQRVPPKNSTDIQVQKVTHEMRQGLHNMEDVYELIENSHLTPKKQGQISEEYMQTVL

Androgen receptor (Homo sapiens), sequence (P10275 whole entry, looked up): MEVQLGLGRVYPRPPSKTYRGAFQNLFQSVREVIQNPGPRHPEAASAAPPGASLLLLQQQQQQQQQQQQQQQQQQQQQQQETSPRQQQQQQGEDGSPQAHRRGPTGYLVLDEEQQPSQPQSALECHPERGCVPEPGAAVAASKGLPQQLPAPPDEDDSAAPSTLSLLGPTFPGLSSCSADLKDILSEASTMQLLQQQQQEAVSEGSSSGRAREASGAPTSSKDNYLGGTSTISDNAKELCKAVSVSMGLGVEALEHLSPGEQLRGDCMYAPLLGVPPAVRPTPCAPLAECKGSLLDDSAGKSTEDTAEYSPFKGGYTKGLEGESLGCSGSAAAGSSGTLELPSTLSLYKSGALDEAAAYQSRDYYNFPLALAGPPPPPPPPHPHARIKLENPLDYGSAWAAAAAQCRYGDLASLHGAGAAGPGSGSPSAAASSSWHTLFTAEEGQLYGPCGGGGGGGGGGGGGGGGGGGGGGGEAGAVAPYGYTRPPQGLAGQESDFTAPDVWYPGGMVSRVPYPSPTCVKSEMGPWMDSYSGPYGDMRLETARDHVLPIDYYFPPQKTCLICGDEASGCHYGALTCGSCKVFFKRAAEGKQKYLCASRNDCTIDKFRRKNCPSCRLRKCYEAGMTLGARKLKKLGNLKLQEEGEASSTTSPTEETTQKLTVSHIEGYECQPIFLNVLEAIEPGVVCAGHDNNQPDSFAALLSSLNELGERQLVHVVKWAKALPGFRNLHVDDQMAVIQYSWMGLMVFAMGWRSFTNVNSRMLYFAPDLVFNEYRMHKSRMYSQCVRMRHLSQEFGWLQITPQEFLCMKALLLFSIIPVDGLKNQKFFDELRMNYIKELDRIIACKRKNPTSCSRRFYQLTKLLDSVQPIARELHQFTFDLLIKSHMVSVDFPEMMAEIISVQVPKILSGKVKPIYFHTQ
Estrogen receptor beta (Homo sapiens), sequence (Q92731 whole entry, looked up): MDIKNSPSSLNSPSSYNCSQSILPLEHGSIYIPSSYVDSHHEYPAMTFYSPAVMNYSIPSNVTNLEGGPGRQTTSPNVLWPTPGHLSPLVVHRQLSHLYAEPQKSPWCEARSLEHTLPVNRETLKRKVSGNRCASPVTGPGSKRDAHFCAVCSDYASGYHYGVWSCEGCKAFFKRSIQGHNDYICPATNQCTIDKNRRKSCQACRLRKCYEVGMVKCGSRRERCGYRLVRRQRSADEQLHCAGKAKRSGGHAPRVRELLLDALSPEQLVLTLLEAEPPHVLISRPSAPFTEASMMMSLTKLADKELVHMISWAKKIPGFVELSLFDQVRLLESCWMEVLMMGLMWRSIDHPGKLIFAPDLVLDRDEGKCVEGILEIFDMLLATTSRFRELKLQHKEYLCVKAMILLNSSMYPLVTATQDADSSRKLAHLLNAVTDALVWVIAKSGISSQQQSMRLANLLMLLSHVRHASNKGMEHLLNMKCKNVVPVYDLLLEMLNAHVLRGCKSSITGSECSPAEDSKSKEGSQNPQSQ

With `CCC(C)c1cc(C(C)(C)C)cc(-n2nc3ccccc3n2)c1O` (stereo unspecified), the Potency result in [1], in assay [2], in assay [3], in assay [4], in [5] and in assay [6] was “inactive” throughout. Also, the Potency entry in [7], in [8], in [9], in assay [10], in assay [11] and in assay [12] was “inactive” throughout. The Potency entry in assay [13] and in assay [14] was “inactive” each time.
For the compound `CCCCCCCCCCCCBr`, the Potency entry in assay [1], in [2], in assay [15], in assay [4], in [16] and in [5] was “inactive” each time. The Potency result in [6], in assay [7], in [8], in assay [11] and in assay [17] was “inactive” each time. Further, the Potency in assay [12] is 43.3 µM (active). In addition, the compound was classed as inactive in [18].
With `CCC(C)c1cc([N+](=O)[O-])cc([N+](=O)[O-])c1OC(=O)C=C(C)C` (stereo unspecified), the Potency is 61.1 µM (active) in [1]; 61.1 µM (active) in assay [2]; 54.5 µM (active) in assay [3]; 9.69 µM (active) in assay [8]; 54.5 µM (active) in assay [11]. Besides, the Potency result in assay [4], in [16], in assay [7], in assay [9], in [12] and in assay [13] was “inactive” throughout. Besides, the Potency entry in assay [14] and in assay [19] was “inactive” throughout. In addition, the compound was called inactive in assay [18].
For the compound `ClCc1ccc(Cl)cc1Cl`, the Potency entry in assay [1], in [2], in assay [15], in assay [4], in [16] and in assay [5] was “inactive” in each case. Moreover, the Potency result in [6], in assay [7], in [8], in assay [11], in assay [12] and in assay [14] was “inactive” each time. In addition, the Potency result in assay [17] and in assay [19] was “inactive” in each case. For the same compound, in [18], the call was inactive.
In the case of `Oc1ccc(C(=C(Cl)Cl)c2ccc(O)cc2)cc1`, the Potency result in assay [1], in [2], in assay [4], in [16], in [5] and in assay [6] was “inactive” throughout. Moreover, the Potency entry in assay [7], in assay [11] and in assay [19] was “inactive” each time. The Potency is 61 µM (active) in [15]; 9.67 µM (active) in assay [8]; 3.43 µM (active) in [10]; 68.5 µM (active) in assay [12]; 68.5 µM (active) in assay [14]; 1.93 µM (active) in assay [17]. In [18], the outcome was inactive.
As to `Cc1cc(Cl)ccc1O[C@H](C)C(=O)O`, the Potency result in assay [1], in [2], in assay [15], in [4], in [16] and in assay [5] was “inactive” throughout. Also, the Potency result in assay [6], in assay [7], in assay [8], in assay [10], in assay [11] and in assay [12] was “inactive” throughout. Moreover, the Potency entry in [14] and in [17] was “inactive” in each case.
With `CC(=[OH+])/C=C(/C)[O-].CC(=[OH+])/C=C(\C)[O-].CC(=[OH+])/C=C(\C)[O-].[Al]`, the Potency entry in [1], in assay [2], in [15], in assay [4], in [16] and in assay [5] was “inactive” in each case. In addition, the Potency entry in assay [6], in assay [7], in assay [8], in [11], in assay [12] and in assay [14] was “inactive” each time. Besides, the Potency result in [17] is “inactive”.
On to `O=[N+]([O-])c1ccc(Oc2ccc(C(F)(F)F)cc2[N+](=O)[O-])cc1`, for which the Potency entry in [1], in [2], in [15], in [4], in assay [16] and in [5] was “inactive” each time. Further, the Potency result in assay [6], in assay [7], in assay [9], in assay [10], in assay [11] and in [12] was “inactive” throughout. Besides, the Potency entry in assay [14], in [17] and in [19] was “inactive” throughout. Also, the Potency in assay [8] is 61.1 µM (active). For the same compound, in assay [18], the call was inactive.
